# Laboratory results from paper PMC7862700, “An all-to-all approach to the identification of sequence-specific readers for epigenetic DNA modifications on cytosine”.
# What was measured:
# Assay in all cases: DAPPL (digital affinity profiling via proximity ligation, sequencing); 10 mM Tris-HCl pH 7.5, 50 mM NaCl, 1 mM DTT, 4% glycerol, room temperature, 30 min; GST-TFs on glutathione beads, 16-mer random dsDNA library, 0.1% formaldehyde crosslink after washing; high values mean tight binding
# [1] = target: T1, FEV (Homo sapiens, UniProt Q99581 1-238); conditions: protein: recombinant; tags: N-terminal GST; dsDNA, one strand shown
# T1 sequence: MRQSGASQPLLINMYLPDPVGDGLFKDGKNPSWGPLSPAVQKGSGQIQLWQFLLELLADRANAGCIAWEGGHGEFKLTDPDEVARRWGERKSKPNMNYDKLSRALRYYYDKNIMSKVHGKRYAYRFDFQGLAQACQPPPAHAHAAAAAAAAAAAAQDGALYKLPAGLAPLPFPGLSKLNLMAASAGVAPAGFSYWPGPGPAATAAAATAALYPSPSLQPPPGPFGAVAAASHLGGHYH
# Method in brief: (§1)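 Yeast served to express human transcription factors as GST fusions, which were then captured on glutathione beads and labelled with DNA barcodes. Pooled with a tag-only sample, they were incubated with 200 nmole of a 16-mer random double-stranded DNA library for 30 min at room temperature in Tris/NaCl/DTT/glycerol buffer, washed, crosslinked with 0.1% formaldehyde, ligated by proximity, amplified by PCR and sequenced. Dividing each hexamer's read frequency for a factor by its frequency for the tag-only sample gives the binding signal.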
# [2] = target: ETV5 (Homo sapiens, UniProt P41161 1-510); conditions: protein: recombinant; tags: N-terminal GST; dsDNA, one strand shown
# Method in brief: as §1
# [3] = target: HSF1 (Homo sapiens, UniProt Q00613 1-529); conditions: protein: recombinant; tags: N-terminal GST; chain copies: 3; dsDNA, one strand shown
# Method in brief: as §1
# [4] = target: T2, SPIC (Homo sapiens, UniProt Q8N5J4 1-248); conditions: protein: recombinant; tags: N-terminal GST; dsDNA, one strand shown
# T2 sequence: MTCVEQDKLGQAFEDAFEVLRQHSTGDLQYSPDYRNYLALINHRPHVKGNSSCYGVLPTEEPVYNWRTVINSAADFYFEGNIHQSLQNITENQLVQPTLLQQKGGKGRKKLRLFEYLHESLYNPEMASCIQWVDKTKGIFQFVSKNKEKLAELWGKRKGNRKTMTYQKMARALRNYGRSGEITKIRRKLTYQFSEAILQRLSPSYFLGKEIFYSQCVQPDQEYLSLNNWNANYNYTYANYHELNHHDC
# Method in brief: as §1
# [5] = target: ELF4 (Homo sapiens, UniProt Q99607 1-663); conditions: protein: recombinant; tags: N-terminal GST; dsDNA, one strand shown
# Method in brief: as §1
# [6] = target: T3, ELK4 (Homo sapiens, UniProt P28324-2 1-405); conditions: protein: recombinant; tags: N-terminal GST; dsDNA, one strand shown
# T3 sequence: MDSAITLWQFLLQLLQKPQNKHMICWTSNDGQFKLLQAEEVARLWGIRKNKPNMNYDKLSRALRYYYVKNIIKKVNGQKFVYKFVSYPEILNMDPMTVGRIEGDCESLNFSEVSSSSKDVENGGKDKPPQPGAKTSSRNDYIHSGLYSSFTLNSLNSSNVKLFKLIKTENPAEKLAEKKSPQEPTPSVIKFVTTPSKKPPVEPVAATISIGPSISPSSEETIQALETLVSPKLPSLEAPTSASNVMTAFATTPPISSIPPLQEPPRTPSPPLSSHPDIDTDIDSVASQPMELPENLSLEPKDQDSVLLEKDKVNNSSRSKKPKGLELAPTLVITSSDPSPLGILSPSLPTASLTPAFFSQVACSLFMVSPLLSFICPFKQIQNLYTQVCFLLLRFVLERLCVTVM
# Method in brief: as §1
# [7] = target: T4, ETV2 (Homo sapiens, UniProt O00321 1-342); conditions: protein: recombinant; tags: N-terminal GST; dsDNA, one strand shown
# T4 sequence: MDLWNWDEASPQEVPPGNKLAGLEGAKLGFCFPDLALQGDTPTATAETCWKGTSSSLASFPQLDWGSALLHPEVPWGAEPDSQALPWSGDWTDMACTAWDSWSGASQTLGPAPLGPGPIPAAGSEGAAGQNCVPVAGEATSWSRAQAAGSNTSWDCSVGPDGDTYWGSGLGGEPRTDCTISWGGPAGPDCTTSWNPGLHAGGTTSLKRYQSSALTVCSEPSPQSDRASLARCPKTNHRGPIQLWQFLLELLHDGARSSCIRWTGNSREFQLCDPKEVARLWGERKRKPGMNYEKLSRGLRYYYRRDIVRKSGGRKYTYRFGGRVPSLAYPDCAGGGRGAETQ
# Method in brief: as §1
# [8] = target: T5, ELF3 (Homo sapiens, UniProt P78545 1-371); conditions: protein: recombinant; tags: N-terminal GST; dsDNA, one strand shown
# T5 sequence: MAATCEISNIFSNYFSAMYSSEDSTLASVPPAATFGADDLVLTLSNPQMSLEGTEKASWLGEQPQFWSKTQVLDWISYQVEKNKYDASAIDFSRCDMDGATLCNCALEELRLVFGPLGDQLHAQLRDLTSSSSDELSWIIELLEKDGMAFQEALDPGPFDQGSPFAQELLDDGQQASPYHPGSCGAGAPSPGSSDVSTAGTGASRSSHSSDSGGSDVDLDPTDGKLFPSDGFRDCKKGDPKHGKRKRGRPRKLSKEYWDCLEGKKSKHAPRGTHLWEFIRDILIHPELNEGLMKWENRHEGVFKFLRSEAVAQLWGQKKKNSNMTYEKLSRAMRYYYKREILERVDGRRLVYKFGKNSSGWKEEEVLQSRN
# Method in brief: as §1
# [9] = target: CRX (Homo sapiens, UniProt O43186 1-299); conditions: protein: recombinant; tags: N-terminal GST; dsDNA, one strand shown
# Method in brief: as §1
# [10] = target: ETV1 (Homo sapiens, UniProt P50549 1-477); conditions: protein: recombinant; tags: N-terminal GST; dsDNA, one strand shown
# Method in brief: as §1
# [11] = target: T6, ERF (Homo sapiens, UniProt P50548 1-548); conditions: protein: recombinant; tags: N-terminal GST; dsDNA, one strand shown
# T6 sequence: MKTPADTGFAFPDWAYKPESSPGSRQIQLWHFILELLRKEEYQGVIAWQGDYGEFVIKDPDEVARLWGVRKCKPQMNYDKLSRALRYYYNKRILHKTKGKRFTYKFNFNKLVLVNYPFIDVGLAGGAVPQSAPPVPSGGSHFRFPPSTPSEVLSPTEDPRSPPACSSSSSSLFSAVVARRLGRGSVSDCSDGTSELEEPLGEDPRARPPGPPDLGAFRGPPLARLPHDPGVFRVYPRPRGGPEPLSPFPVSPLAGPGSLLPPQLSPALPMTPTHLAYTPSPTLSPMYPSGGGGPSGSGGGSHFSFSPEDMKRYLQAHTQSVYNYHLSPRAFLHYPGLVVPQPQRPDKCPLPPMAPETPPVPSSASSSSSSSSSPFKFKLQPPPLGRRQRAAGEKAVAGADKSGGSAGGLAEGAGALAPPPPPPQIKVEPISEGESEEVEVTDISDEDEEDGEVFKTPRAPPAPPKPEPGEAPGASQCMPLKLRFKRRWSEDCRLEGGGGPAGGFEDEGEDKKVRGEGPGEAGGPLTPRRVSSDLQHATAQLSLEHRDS
# Method in brief: as §1
# [12] = target: T7, ETV3L (Homo sapiens, UniProt Q6ZN32 1-361); conditions: protein: recombinant; tags: N-terminal GST; dsDNA, one strand shown
# T7 sequence: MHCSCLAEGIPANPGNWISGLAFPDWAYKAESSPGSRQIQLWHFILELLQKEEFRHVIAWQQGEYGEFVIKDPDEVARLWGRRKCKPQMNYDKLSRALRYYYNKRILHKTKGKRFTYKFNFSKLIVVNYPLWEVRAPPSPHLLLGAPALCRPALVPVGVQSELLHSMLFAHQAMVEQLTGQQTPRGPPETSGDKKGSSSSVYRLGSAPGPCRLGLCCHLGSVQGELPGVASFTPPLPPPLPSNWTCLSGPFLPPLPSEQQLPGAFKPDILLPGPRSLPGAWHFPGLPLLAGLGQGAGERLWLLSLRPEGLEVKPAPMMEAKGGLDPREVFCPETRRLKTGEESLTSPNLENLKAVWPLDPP
# Method in brief: as §1
# [13] = target: T8, ETS2 (Homo sapiens, UniProt P15036 1-469); conditions: protein: recombinant; tags: N-terminal GST; dsDNA, one strand shown
# T8 sequence: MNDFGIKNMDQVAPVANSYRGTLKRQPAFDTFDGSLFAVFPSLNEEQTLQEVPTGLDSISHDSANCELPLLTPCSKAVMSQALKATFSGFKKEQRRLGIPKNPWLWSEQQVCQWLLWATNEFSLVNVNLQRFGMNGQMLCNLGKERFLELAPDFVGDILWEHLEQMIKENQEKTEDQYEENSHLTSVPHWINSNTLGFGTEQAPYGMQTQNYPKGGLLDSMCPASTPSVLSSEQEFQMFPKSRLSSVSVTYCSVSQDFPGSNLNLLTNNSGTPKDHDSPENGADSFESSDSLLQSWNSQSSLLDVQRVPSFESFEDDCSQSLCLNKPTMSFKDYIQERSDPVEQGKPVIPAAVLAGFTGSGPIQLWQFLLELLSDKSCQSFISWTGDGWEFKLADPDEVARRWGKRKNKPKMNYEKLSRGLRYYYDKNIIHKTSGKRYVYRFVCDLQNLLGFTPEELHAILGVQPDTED
# Method in brief: as §1
# [14] = target: T9, SPDEF (Homo sapiens, UniProt O95238 1-335); conditions: protein: recombinant; tags: N-terminal GST; dsDNA, one strand shown
# T9 sequence: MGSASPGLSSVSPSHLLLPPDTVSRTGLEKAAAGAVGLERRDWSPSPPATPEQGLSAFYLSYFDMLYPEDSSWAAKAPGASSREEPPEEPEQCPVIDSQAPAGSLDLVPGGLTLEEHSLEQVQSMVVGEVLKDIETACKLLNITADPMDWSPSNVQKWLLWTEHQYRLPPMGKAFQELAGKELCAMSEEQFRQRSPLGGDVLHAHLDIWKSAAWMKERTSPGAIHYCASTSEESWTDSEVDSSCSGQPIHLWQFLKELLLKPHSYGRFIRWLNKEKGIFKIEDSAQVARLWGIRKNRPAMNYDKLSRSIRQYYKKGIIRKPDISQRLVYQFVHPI
# Method in brief: as §1
# [15] = target: T10, ETV7 (Homo sapiens, UniProt Q9Y603 1-341); conditions: protein: recombinant; tags: N-terminal GST; dsDNA, one strand shown
# T10 sequence: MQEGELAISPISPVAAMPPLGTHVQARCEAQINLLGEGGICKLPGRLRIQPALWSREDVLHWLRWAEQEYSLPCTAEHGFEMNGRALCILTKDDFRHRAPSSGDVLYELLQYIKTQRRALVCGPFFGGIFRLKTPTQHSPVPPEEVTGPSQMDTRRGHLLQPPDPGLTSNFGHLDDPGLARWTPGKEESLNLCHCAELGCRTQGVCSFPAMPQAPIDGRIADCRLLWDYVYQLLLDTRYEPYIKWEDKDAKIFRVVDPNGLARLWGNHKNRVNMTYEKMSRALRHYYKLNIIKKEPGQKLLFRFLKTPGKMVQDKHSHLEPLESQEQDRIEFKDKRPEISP
# Method in brief: as §1
# [16] = target: T11, ELF5 (Homo sapiens, UniProt Q9UKW6-2 1-255); conditions: protein: recombinant; tags: N-terminal GST; dsDNA, one strand shown
# T11 sequence: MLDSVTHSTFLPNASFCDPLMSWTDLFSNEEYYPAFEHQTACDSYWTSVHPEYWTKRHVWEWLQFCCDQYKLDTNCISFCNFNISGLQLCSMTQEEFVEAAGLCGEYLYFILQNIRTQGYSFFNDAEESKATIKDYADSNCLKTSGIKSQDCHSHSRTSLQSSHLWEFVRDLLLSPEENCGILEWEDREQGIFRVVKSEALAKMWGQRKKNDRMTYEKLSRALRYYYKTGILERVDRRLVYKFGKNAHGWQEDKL
# Method in brief: as §1
# [17] = target: ETV6 (Homo sapiens, UniProt P41212 1-452); conditions: protein: recombinant; tags: N-terminal GST; dsDNA, one strand shown
# Method in brief: as §1
# CRX, sequence (O43186 whole entry): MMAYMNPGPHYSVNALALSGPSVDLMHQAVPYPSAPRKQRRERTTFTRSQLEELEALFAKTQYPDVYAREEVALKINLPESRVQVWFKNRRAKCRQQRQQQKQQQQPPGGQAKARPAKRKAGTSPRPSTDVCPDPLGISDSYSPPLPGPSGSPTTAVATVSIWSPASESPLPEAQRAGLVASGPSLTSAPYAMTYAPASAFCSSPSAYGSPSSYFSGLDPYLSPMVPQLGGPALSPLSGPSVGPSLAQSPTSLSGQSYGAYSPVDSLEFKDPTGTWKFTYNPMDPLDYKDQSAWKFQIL
# ETV1, sequence (P50549 whole entry): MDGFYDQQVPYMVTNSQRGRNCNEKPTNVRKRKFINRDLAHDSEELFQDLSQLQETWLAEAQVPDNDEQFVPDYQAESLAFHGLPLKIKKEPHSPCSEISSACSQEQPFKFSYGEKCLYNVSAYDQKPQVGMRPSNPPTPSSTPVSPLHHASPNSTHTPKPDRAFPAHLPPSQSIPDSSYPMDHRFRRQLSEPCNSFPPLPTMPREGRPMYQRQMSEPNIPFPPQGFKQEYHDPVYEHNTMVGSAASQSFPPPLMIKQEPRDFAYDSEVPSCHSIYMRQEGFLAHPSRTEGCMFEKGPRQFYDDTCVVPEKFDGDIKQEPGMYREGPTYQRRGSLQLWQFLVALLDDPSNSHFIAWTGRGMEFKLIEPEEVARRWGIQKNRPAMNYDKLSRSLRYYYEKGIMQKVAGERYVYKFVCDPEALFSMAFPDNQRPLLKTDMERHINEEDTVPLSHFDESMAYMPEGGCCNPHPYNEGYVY
# ETV5, sequence (P41161 whole entry): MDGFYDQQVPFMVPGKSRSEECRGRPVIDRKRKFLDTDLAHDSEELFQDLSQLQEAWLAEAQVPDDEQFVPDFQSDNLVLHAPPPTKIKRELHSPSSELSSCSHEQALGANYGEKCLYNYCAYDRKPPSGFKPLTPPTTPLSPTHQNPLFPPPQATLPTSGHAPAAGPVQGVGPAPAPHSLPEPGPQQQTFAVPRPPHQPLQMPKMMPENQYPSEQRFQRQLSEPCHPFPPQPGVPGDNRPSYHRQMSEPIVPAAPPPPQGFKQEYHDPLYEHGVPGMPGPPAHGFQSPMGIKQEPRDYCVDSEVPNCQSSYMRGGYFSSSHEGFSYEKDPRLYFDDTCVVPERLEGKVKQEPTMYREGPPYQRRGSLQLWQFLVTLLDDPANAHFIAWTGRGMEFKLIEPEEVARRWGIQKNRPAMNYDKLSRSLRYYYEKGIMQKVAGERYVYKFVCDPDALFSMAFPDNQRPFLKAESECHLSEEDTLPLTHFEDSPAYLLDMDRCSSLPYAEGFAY
# ETV6, sequence (P41212 whole entry): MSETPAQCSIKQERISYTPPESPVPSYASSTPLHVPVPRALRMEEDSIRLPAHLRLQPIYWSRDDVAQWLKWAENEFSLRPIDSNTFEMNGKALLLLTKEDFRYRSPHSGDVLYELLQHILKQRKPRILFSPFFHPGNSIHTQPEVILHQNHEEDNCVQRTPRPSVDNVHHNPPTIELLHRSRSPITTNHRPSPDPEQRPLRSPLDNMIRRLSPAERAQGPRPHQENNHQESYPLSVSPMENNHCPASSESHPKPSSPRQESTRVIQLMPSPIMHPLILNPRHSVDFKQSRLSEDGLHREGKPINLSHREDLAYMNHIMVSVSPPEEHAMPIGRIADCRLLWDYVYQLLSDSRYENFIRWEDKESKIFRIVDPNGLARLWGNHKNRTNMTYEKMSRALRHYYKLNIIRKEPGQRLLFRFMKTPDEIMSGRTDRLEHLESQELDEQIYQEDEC
# HSF1, sequence (Q00613 whole entry): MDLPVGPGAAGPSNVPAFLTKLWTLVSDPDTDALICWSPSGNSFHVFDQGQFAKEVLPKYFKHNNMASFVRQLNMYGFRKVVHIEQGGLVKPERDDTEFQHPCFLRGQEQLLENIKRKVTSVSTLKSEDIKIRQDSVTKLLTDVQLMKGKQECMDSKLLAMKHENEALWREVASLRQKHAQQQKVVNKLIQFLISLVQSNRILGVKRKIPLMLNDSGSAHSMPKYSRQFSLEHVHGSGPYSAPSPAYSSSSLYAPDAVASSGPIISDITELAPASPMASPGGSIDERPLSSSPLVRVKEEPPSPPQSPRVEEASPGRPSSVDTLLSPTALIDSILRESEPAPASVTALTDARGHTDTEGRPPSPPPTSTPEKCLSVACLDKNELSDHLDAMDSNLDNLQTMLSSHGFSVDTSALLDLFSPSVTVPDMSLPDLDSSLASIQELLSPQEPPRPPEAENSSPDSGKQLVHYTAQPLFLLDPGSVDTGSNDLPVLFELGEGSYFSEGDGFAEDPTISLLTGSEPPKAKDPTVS
# ELF4, sequence (Q99607 whole entry): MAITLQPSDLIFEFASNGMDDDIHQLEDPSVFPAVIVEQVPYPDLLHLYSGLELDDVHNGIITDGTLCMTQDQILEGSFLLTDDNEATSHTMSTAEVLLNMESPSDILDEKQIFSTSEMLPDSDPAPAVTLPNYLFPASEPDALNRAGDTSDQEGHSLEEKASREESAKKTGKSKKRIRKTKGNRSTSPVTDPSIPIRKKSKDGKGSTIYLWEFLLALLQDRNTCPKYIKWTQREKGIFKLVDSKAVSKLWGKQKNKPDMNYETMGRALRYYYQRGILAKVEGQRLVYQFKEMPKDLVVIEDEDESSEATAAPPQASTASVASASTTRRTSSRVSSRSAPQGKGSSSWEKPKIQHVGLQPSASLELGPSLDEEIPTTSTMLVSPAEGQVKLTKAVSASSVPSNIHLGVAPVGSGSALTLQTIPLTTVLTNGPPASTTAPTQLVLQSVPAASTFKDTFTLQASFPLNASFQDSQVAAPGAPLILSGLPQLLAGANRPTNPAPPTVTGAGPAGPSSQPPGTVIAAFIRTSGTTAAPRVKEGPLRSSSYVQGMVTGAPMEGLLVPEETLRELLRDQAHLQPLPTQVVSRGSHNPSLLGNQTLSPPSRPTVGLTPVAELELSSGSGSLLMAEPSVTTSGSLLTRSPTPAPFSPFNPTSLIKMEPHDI
sequence,measurement,setting,value
ATCCCA,binding signal,[1],"1.14 fold enrichment (6-mer frequency, TF over GST control)"
same,binding signal,[2],"1.11 fold enrichment (6-mer frequency, TF over GST control)"
same,binding signal,[3],"1.34 fold enrichment (6-mer frequency, TF over GST control)"
same,binding signal,[4],"1.07 fold enrichment (6-mer frequency, TF over GST control)"
same,binding signal,[5],"1.1 fold enrichment (6-mer frequency, TF over GST control)"
same,binding signal,[6],"1.13 fold enrichment (6-mer frequency, TF over GST control)"
same,binding signal,[7],"1.14 fold enrichment (6-mer frequency, TF over GST control)"
same,binding signal,[8],"1.23 fold enrichment (6-mer frequency, TF over GST control)"
same,binding signal,[9],"1.69 fold enrichment (6-mer frequency, TF over GST control)"
same,binding signal,[10],"1.09 fold enrichment (6-mer frequency, TF over GST control)"
same,binding signal,[11],"1.21 fold enrichment (6-mer frequency, TF over GST control)"
same,binding signal,[12],"1.1 fold enrichment (6-mer frequency, TF over GST control)"
same,binding signal,[13],"1.03 fold enrichment (6-mer frequency, TF over GST control)"
same,binding signal,[14],"1.1 fold enrichment (6-mer frequency, TF over GST control)"
same,binding signal,[15],"1.2 fold enrichment (6-mer frequency, TF over GST control)"
same,binding signal,[16],"1.17 fold enrichment (6-mer frequency, TF over GST control)"
same,binding signal,[17],"1.12 fold enrichment (6-mer frequency, TF over GST control)"
